Screens as filed in PubChem.
Only some compounds are listed: those with a hit (about 1.9% of all), similar ones and a draw of the others.
RXFP1 agonist: qHTS Assay for Agonists of the Relaxin Receptor RXFP1. Relaxin receptor 1 (Homo sapiens), Q9HBX9. HEK293T-RXFP1 cAMP TR-FRET, 30 min; response scale: percent of porcine relaxin response, buffer zero. Potency, µM (titrated, usually from 57.5 µM), inactives show at the highest dose activation, usual class: activators. 370,000 compounds, 0.3% hits. AID 2676, 2010; also: potency is read from the fitted curve at half-maximal effect; % is scaled to controls: 0 for no effect and ±100 for the full control effect; nearly all actives have a fitted effect of over 60% in size
Target sequence (Q9HBX9 whole entry, looked up): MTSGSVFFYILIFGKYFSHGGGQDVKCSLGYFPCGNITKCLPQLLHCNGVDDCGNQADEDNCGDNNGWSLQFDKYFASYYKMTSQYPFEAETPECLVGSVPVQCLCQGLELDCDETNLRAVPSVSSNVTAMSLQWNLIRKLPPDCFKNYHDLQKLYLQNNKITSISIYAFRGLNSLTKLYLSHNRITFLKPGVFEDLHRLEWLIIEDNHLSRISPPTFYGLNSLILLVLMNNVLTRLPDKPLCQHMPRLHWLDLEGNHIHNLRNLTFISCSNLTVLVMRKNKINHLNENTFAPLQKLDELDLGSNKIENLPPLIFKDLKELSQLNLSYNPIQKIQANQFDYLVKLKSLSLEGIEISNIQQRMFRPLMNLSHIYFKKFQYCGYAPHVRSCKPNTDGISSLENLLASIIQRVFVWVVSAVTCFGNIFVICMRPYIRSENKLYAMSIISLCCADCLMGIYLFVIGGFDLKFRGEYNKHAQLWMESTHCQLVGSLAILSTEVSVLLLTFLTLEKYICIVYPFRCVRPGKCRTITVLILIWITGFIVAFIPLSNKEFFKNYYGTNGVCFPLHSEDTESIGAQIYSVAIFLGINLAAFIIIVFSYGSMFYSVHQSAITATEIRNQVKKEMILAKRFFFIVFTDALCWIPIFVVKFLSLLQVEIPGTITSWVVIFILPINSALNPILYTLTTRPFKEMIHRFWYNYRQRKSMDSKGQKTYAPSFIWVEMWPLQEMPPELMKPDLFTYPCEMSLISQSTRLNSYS
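Agonist response is measured as cAMP accumulation in an RXFP1-transfected HEK293T line under PDE4 inhibition. Values are scaled between buffer-only and 29 nM porcine relaxin, and EC50s come from standard Hill equation fits.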
Giardia killer: Small Molecules that selectively kill Giardia lamblia: qHTS; AID 540267, 2011; Giardia lamblia trophozoite viability; 340,000 compounds, 0.15% hits; activity change, % at 7.66 µM, hits read low; in the data active = activity change below about -80%; inconclusive = between about -30% and that limit;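 also: parasites exposed to compound for two days anaerobically before the ATP read; % is scaled to controls: 0 for no effect and ±100 for the full control effect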
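Giardia trophozoites, 100 cells per well, were exposed to compounds for 48 hrs at 37 deg C under anaerobic conditions; viability was then read as ATP content by bioluminescence after 15-30 min at room temperature.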
NPSR antag: qHTS Assay for Antagonists of the Neuropeptide S Receptor: cAMP Signal Transduction | 220,000 compounds, 1% hits | Q6W5P4 | AID 1461, 2008 | Potency, µM (titrated, usually from 38.3 µM), inactives show at the top dose activity change, negative = inhibition, most hits filed as inhibitors | CHO-NPSR cells, cAMP TR-FRET, antagonist mode; also: potency is read from the fitted curve at half-maximal effect; % is scaled to controls: 0 for no effect and ±100 for the full control effect; nearly all actives have a fitted effect of over 50% in size
IL2 activator: qHTS of IL-2 Activators; IL-2 activation reporter assay, cell-based qHTS; stimulated with anti-CD3/CD4/CD28 beads; in transgenic mouse T cells; 360,000 compounds, 0.065% hits; activation, % (series mostly up to about 46 µM); in the data active = activation above about 50%; inconclusive = mostly about 30% to 49%; also: 0% is about no effect
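Unstimulated transgenic mouse T cells, 750 per well, received compound and, after 60 minutes, anti-CD3/anti-CD4 bead plus anti-CD28 stimulation. EGFP and DsRed were quantified after 18 hours.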
BRCA1 expr act: qHTS Assay to Identify Small Molecule Activators of BRCA1 Expression. Potency, µM (titrated, usually from 46.1 µM), for inactives: at the top dose activation, most hits filed as activators. MCF7-BRCA1-FFLuc reporter, luminescence, 48 h; response scale: scaled: vehicle 0%, 10 µM genistein 100%. 380,000 compounds, 1.1% hits. AID 624202, 2012; also: potency is read from the fitted curve at half-maximal effect; nearly all actives have a fitted effect of over 80% in size
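Cells: MCF7-BRCA1-FFLuc, 2000/well. Exposure: 48 h, 37 °C, 5% CO2. Read: luminescence, 15 min post-substrate. Controls: genistein 10 microM (maximal activation), DMSO (neutral).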
RXFP1 antagonist: qHTS Assay for Antagonists of the Relaxin Receptor RXFP1; HEK293-RXFP1, relaxin-stimulated cAMP HTRF, 30 min; hits give low values; 350,000 compounds, 0.59% hits; Relaxin receptor 1 (Homo sapiens), Q9HBX9; AID 1259400, 2018; activity change, negative = inhibition, % at 57.5 µM;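 active = activity change of -60% or lower, but not beyond a set lower limit; inconclusive = change between -60% and -40%, or beyond the set limit; inactive = change above -40%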; also: % is scaled to controls: 0 for no effect and ±100 for the full control effect
An asterisk follows results filed as active; u = inconclusive; x = not tested or not shown; ! = not active in a repeat; [ ] = remark or other dose. Unless noted, calls follow the shape of the dose curve; as a rule, active = well fitted curve in the direction sought with a large enough effect; inconclusive = small, poorly fitted or top-dose-only effect, or another doubt; inactive = no such curve, though single readings can be large; an effect the other way counts as inactive or inconclusive.

SMILES	RXFP1 agonist	Giardia killer	NPSR antag	IL2 activator	BRCA1 expr act	RXFP1 antagonist
COc1ccccc1CNC(=O)CCCn1c(=O)c2cccn2c2ccccc21	u	x	x	x	x	-16
Cc1cc(C)c(-c2n[nH]c3c2C(c2ccccc2F)N(Cc2ccco2)C3=O)c(O)c1 (configuration not stated)	2%	x	x	x	x	-16
Cc1ccccc1CNC(=O)CCC(=O)N1CCSc2ccccc21	0%	x	x	x	x	0
CCOC(=O)C1=C(C)n2c(s/c(=C/c3cccc([N+](=O)[O-])c3)c2=O)=NC1c1ccc(O)c(OC)c1 (configuration not stated)	3%	-7	7.9µM*	2	-71%	27
Nc1ccccc1/C=C/c1ccnc2ccccc12	x	x	x	x	0%	x
O=C(NCCC(=O)N1CCCCC1)c1ccc(Br)cc1	-2%	38	x	-2	10µM*	1
O=c1c2ccccc2nc2ccc(NCc3ccco3)nn12	4%	8	-19%[46.1 µM]	-2	3.5µM*	x
O=C(NCCc1ccc(Cl)cc1)c1ccc(Br)s1	0%	-25	x	1	3.5µM*	-7
Cc1cc(C)nc(CCNC(=O)c2cc(COc3ccccc3)on2)n1	0%	10	x	0	7.9µM*	-3
CCOC(=O)c1sc(NC(=O)CSc2nc(C)cc(C)n2)c(C#N)c1C	3%	2	-18%[46.1 µM]	-2	-42%	-5
COc1ccc2nc(SCc3ncc(C)c(OC)c3C)[nH]c2c1	x	x	x	x	x	-3
CC(=O)NC1Sc2ccccc2N=C1c1ccccc1 (configuration not stated)	1%	-2	14%[46.1 µM]	0	10µM*	-26
Cc1ccsc1C(=O)OCC(=O)c1ccc[nH]1	1%	8	x	-3	5.6µM*	6
C=CCNC(=S)NNC(=O)COc1ccc(Br)cc1	1%	u	7%	0	14%	18
CN(C)CCNc1oc(/C=C/c2ccccc2)nc1C#N	15%	-11	10µM*	-3	42%	9
COc1cc(/C=N/NC(=Nc2ccc(C)cc2)c2nc3ccccc3s2)ccc1O	-1%	-19	10µM*	2	-7%	-24
COCC(C)NC(=O)c1noc2c1CCc1cc(OC)ccc1-2 (configuration not stated)	-1%	9	-16%[46.1 µM]	0	u	0
CC1(C)Cc2nc3sc(C(=O)NCCCO)c(N)c3cc2CO1	2%	-3	-19%	2	u	2
Cc1ccc(OCC(=O)N(Cc2ccco2)Cc2ccco2)cc1C	0%	x	x	x	x	-60*
Cc1csc(NCC(=O)c2c(C)[nH]c3ccccc23)n1	x	x	x	x	-8%	x
CN(C)c1ccc(CC2CCc3ccccc32)cc1 (configuration not stated)	x	x	x	x	35%	x
CC(C)(C)c1nnc(NC(=O)COc2ccc3c(c2)OCO3)s1	-2%	4	x	2	2.5µM*	9
Cc1ccc(C2N=C(Nc3nc4ccccc4o3)NC3=C2C(=O)CC(C)(C)C3)cc1 (configuration not stated)	x	-1	x	x	5%	x
Cc1ccc(S(=O)(=O)NCC(=O)NCc2cc(=O)n(C)c(=O)n2C)cc1C	6%	-24	x	-1	55%	-100*
CCCC(=O)NC(c1ccc(Cl)cc1)c1ccc2cccnc2c1O (configuration not stated)	0%	-17	x	-5	-67%	-20
SMILES	RXFP1 agonist	Giardia killer	NPSR antag	IL2 activator	BRCA1 expr act	RXFP1 antagonist
COc1ccc2c(c1)CC(N1CCN(C)CC1)c1cc(OC)ccc1S2 (configuration not stated)	x	19	x	-1	-95%	-115*
C(=C\c1nc(-c2cccnc2)no1)/c1ccccc1	17%	3	26%	0	2.8µM*	-15
CC(C)=CC(=O)Nc1nnc(-c2ccccc2C)s1	-2%	2	-9%	2	3.5µM*	-4
O=C(NCCc1ccccc1)c1cnc2sc(N3CCCCC3)nn2c1=O	-2%	x	x	x	x	2
C(=N\n1cnnc1)/c1ccc(OCc2cccc3ccccc23)cc1	0%	11	u	1	32%	-34
CC[C@H](C)C(=O)O[C@H]1CCC=C2C=C[C@H](C)[C@H](CC[C@@H]3C[C@@H](O)CC(=O)O3)[C@H]21	0%	8	16µM*!	-1	-45%	x
CC(=O)N1CCc2c(sc(NC(=O)C3CCN(S(=O)(=O)c4cccs4)CC3)c2C(N)=O)C1	1%	12	x	1	0%	-60*
CC(=O)c1ccc(NC(=O)C2CCN(S(=O)(=O)c3cccs3)CC2)cc1	2%	-3	19%	0	8.9µM*	-3
CCOc1ccccc1OCC(=O)NNC(=O)Cn1cnc2c1c(=O)n(C)c(=O)n2C	22µM*	2	14%	1	-2%	-8
Cc1cccc(OCC(=O)Nc2ccc(O)c(-c3nc4ccccc4o3)c2)c1	x	x	x	x	3%	x
O=C(NCCc1cccs1)C1CC(c2ccc([N+](=O)[O-])cc2)=NO1 (configuration not stated)	0%	9	-10%[46.1 µM]	0	10µM*	x
O=[N+]([O-])c1ncccc1OCc1ccc(Cl)c(Cl)c1	2%	u	x	0	7.1µM*	-4
Cc1cccc(NC(=O)C(=O)NCC2CCCO2)c1 (configuration not stated)	0%	36	-6%	1	2.2µM*	-6
CCc1ccc(NC(=O)NCc2ccc3c(c2)OCO3)cc1	0%	12	x	-1	19%	-1
CCOC(=O)c1csc(NC(=O)c2ccccc2)n1	-1%	-2	-2%[46.1 µM]	-1	4µM*	x
CCn1c(C(=O)NC2CCC(C)CC2)cc2sccc21 (configuration not stated)	3%	3	x	-1	u	u
Cc1cc(C(=O)NCCc2ccccc2)ccc1[N+](=O)[O-]	0%	-2	9%[46.1 µM]	0	6.3µM*	12
O=C(/C=C/c1ccc2c(c1)OCO2)c1ccc[nH]1	1%	-11	-2%	-5	7.9µM*	-4
Oc1ccc(/C=N/N2CCN(C3c4ccccc4-c4ccccc43)CC2)cc1	-1%	14	-7%	-1	0%	-36
COc1cc2c(NC3CCN(C)CC3)nc(N3CCCN(C)CC3)nc2cc1OCC1CCNCC1	x	x	x	x	-8%	x
O=[N+]([O-])c1cccc(N=Nc2ccc(O)cc2O)c1	x	u	x	-1	-61%	-14
CCOc1ccc(/C=C/c2ccc3ccccc3n2)cc1OCC	x	x	x	x	-55%	x
CC(C)c1cc(C(=O)Nc2cc(Cl)ccc2O)no1	2%	-7	-14%[46.1 µM]	0	u	7
O=C(Nc1ccccc1O)c1ccc(NC(=O)C2CC2)cc1	0%	4	x	-4	1.8µM*	10
